Compound activity as filed in PubChem BioAssay.
D1 antag: blocks dopamine activation of the human D1 receptor | HEK293 TREx D1 cells, calcium flux, dopamine EC80; hits give low values | activity change, negative = inhibition, % at 10 µM | 360,000 tested, 3.2% active; in the data active = activity change below about -30%; also: % is scaled to controls: 0 for no effect and ±100 for the full control effect
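HEK293 T-REx cells expressing inducible, force-coupled D1 receptor; no-wash Ca dye, 30–90 min RT. Cmpd → 180 s read at 1 Hz → EC80 DA → 180 s read.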
D1 ag: agonists of human D1 dopamine receptor; activation, % at 2 µM; 360,000 tested, 1% active; HEK293 T-REx D1 cells, calcium flux, agonist mode; in the data active = activation above about 30%; also: 0% is about no effect
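Inducible HEK293 T-REx D1 cells, force-coupled to calcium signalling, were plated at 4000 cells/well with tetracycline and held overnight at 30 C. After no-wash calcium dye loading, compound-evoked calcium rise over 180 s flagged agonists.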
D1 potentiator: enhances dopamine response at the human D1 receptor. AID 504651. 360,000 tested, 0.036% active. potentiation, % at 10 µM. HEK293 TREx D1 cells, calcium flux, dopamine EC20 potentiation; in the data active = potentiation above about 30%; also: 0% is about no effect
TRHR agonist-1: activates the human TRH receptor; P34981; 360,000 tested, 0.18% active; activation, % at 2 µM; TRHR cells, calcium flux fluo-8, FDSS agonist mode; in the data active = activation above about 30%; also: 0% is about no effect
Target sequence (P34981 whole entry, looked up): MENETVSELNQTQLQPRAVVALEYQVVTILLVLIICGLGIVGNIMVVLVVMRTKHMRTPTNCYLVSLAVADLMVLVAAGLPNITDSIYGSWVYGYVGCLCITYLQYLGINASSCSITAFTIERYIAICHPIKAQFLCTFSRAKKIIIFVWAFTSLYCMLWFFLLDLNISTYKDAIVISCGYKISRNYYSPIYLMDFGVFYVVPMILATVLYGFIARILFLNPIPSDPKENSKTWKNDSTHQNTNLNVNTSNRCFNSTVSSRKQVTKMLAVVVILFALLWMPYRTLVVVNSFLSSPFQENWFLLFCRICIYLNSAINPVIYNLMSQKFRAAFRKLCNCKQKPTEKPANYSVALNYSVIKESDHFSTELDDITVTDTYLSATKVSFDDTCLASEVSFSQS
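Agonist-mode FDSS calcium read (Ex 480/Em 530, 1 s cycles) in 1536-well TRHR cells with fluo-8 dye, after 10-cycle baseline and 23 nL compound addition; TRH at EC20 (10 nM final) added afterwards for the enhancer phase.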
TRHR enhancer-1: allosterically enhances the human TRH receptor; P34981; 360,000 tested, 0.66% active; AID 493056; TRHR cells, fluo-8 calcium fluorescence, EC20 TRH enhancement; enhancement, % at 2 µM; in the data active = enhancement above about 30%; also: 0% is about no effect
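TRHR-expressing cells loaded with fluo-8 calcium dye were read kinetically (ex 480/em 530) during compound addition, then stimulated with an EC20 of TRH (10 nM final). Enhancement of the Gq-mediated intracellular calcium response was scored.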
TRHR enhancer-2: confirmation of human TRH receptor allosteric enhancers. shares compounds with TRHR enhancer-1. TRH receptor cell assay, enhancer confirmation qHTS. activity change, negative = inhibition, % at 46.1 µM. 970 tested, under 10 active;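 also: compound effect scored on response to added TRH at EC20 of 10 nM; 0% is about no effect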
TRHR agonist-2: human TRH receptor agonism confirmation; 970 tested, 8% active; AID 493078; shares compounds with TRHR enhancer-1; Potency, µM (doses to about 46.1 µM), for inactives: top-dose activation, usual class: activators; TRHR-expressing cells, agonist activation read-out; also: potency is read from the fitted curve at half-maximal effect; 0% is about no effect; nearly all actives have a fitted effect of over 75% in size
Numbers without * were called inactive; ? = inconclusive; · = not tested or not shown. Hits are enriched below; roughly 4.7% of the tested compounds scored in any of these assays. Unless noted, calls follow the shape of the dose curve; as a rule, active = well fitted curve in the direction sought with a large enough effect; inconclusive = small, poorly fitted or top-dose-only effect, or another doubt; inactive = no such curve, though single readings can be large; an effect the other way counts as inactive or inconclusive.

SMILES	D1 antag	D1 ag	D1 potentiator	TRHR agonist-1	TRHR enhancer-1	TRHR enhancer-2	TRHR agonist-2
COc1ccccc1-c1cc(SC)c(C#N)c(=O)o1	3.4	1.9	-7.0	0.1	8.9	·	·
O=C(NCc1ccc(F)cc1)c1ccc2c(c1)nc1n2CCCCC1	11.1	-0.5	5.0	0.1	4.0	·	·
CCN(CC)S(=O)(=O)c1cccc(C(=O)N/N=C(\C)c2ccc(O)cc2O)c1	7.1	9.9	2.8	25.4	-3.2	2.7	?
COc1ccc2oc(=O)c(C(=O)NC3CCCCCC3)cc2c1	5.1	0.5	0.4	0.1	51.3*	-2.5	-0.8%
O=C(Nc1ccc([N+](=O)[O-])cc1)c1ccccc1F	-17.4	2.4	-8.6	-1.5	-2.6	·	·
COc1cc([N+](=O)[O-])c2nccnc2c1	3.2	2.4	-5.4	-0.2	44.4*	12.7	0.9%
NC(=O)CN1CCOCCOCCN(CC(N)=O)CCOCCOCC1	1.3	-0.2	-4.0	-0.7	54.7*	?	-0.6%
COCc1c(C(=O)N/N=C/c2ccc(C)o2)nnn1-c1nonc1N	-11.0	3.9	·	-0.3	-1.4	·	·
O=C(COC(=O)C1CCN(c2ccc(C(F)(F)F)cn2)CC1)Nc1ccc(Cl)cc1	-22.1	11.5	-12.6	2.1	3.2	·	·
CCc1nnc(NC(=O)C2CCN(c3ncnc4sc(C)c(C)c34)CC2)s1	-14.4	-0.7	5.1	-0.5	42.0*	2.8	5.2%
COc1ccc(Cn2c(O)c(/C=N/NC(=O)c3cccnc3)c3ccccc3c2=O)cc1	9.6	89.6*	6.1	56.8*	-0.3	-2.4	20.6µM*
CC(OC(=O)c1ccc2ccccc2c1)C(=O)N(C)Cc1ccccc1 (stereo not drawn)	-24.5	3.0	-0.7	-0.1	21.7	·	·
O=C(NCc1ccco1)c1ccc(Cl)cc1[N+](=O)[O-]	-0.7	0.0	-9.6	0.3	-6.4	·	·
CCOC(=O)c1[nH]c2ccc(F)cc2c1NC(=O)CN1CCc2cc(OC)c(OC)cc2C1	3.6	1.1	0.3	0.0	43.2*	3.1	-0.5%
CS(=O)(=O)c1ccccc1C(=O)Nc1ccccc1Cc1ccccc1	3.7	0.2	0.3	-0.5	-4.5	·	·
CCCCOc1ccc(C(=O)NCC2(N3CCN(C)CC3)CCCCC2)cc1	-17.8	-0.6	-1.2	-0.9	-6.2	·	·
Cc1ccccc1-n1c(C)cc(/C=N/Nc2ccc([N+](=O)[O-])cn2)c1C	-4.1	12.0	-4.4	5.2	-0.2	·	·
CCCCn1nnnc1SCC(=O)NNC(=O)C1CCCCC1	-6.0	1.5	-2.3	-1.2	41.6*	-3.6	1.4%
O=c1c2nccnc2[nH]c(=S)n1Cc1ccccc1	7.4	5.9	0.5	0.3	4.5	·	·
CN(CCCn1c(=S)[nH]c2ncccc2c1=O)Cc1ccccc1	-11.6	3.1	-4.3	-0.6	46.5*	2.8	-0.5%
CN1CCS/C1=C/C=C1\SC(=S)N(CC(=O)O)C1=O	8.5	41.9*	-3.6	26.7	-3.2	3.7	20.6µM*
CCc1cc(=O)[nH]c(SCc2ccc(C)cc2)n1	22.1	1.8	-4.8	-0.4	54.2*	-0.8	-0.8%
COc1ccc(-c2cc(C(=O)NCCc3ccccc3)c3c(-c4ccc(Cl)cc4)[nH]nc3n2)cc1	6.8	5.8	-3.3	0.7	-5.9	·	·
NC(=O)C1CCN(S(=O)(=O)c2ccccc2[N+](=O)[O-])CC1	3.3	0.9	0.7	0.2	2.5	·	·
O=C(N/N=C/c1c(O)n(Cc2ccccc2)c(=O)c2ccccc12)c1cccnc1	9.5	46.8*	4.3	30.4*	3.5	-1.2	20.6µM*
COc1cccc(NC(=S)N(Cc2ccccn2)Cc2ccccc2Cl)c1	-24.0	3.2	-3.8	0.3	43.2*	-4.7	2.1%
